Only some compounds are listed: those with a hit (about 3.7% of all), similar ones and a draw of the others.
MazF activator: activators of E. coli MazEF toxin-antitoxin RNase. P0AE70. FAM/BHQ RNA-DNA oligo cleavage fluorescence, 5 h. activation, % at 20 µM. 350,000 compounds, 0.32% hits. AID 504720; in the data active = activation above about 50%
Target sequence (P0AE70 whole entry, looked up): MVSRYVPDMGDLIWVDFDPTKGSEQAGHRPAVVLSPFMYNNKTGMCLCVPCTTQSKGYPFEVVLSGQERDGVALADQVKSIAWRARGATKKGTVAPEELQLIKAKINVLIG
BoNT A protease: BoNT A light chain protease inhibition | inhibition, % at 10 µM | multiplex microsphere protease substrate cleavage, flow cytometry | 360,000 compounds, 0.17% hits; note: plate controls were buffer without enzyme for full effect and enzyme alone for no effect
Bead autofluor: counter-screen for toxin protease inhibitors: compound fluorescence. compound autofluorescence counterscreen, microsphere flow cytometry; stronger effect = higher value. fluorescence intensity (concentration not given with the values). 360,000 compounds, 3.1% hits; in the data active = fluorescence intensity above about 16000; inconclusive = no clear call, values can overlap the other calls
BoNT-F LC inh: blocks Botulinum neurotoxin F light chain protease; 360,000 compounds, 0.22% hits; inhibition, % at 10 µM; AID 588497; Multiplex microsphere protease cleavage assay, flow cytometry; in the data active = inhibition above about 35%, passing the limit was not always enough; inconclusive = no clear call, values can overlap the other calls; note: plate controls were buffer without enzyme for full effect and enzyme alone for no effect
Anthrax LF inh2: anthrax lethal factor protease inhibition; P15917; multiplex microsphere protease cleavage assay, LF; inhibition, % at 10 µM; 360,000 compounds, 0.12% hits; note: plate controls were buffer without enzyme for full effect and enzyme alone for no effect
* = called active by the depositor; ? = inconclusive; · = not tested or not shown. Cut-off read from the data, not from the text of the source, unless noted: active = inhibition above about 30%; inconclusive = no clear call, values can overlap the other calls; inactive = below that.

SMILES	MazF activator	BoNT A protease	Bead autofluor	BoNT-F LC inh	Anthrax LF inh2
O=c1nc(N2CCCCC2)nc2n1CCO2	-0.1	0.7	2533	5.2	-1.1
COc1ccccc1CNC(=O)COC(=O)c1nc(Cl)ccc1Cl	7.2	5.4	3485	8.5	0.2
CCCCNC(=O)Nc1ccc2c(c1)N(C)C(=O)c1ccccc1S2	8.1	-2.6	3491	-16.2	-4.0
Cc1ccc(C(=O)C(OC(=O)CN2C(=O)c3ccccc3C2=O)c2ccccc2)cc1 (stereo not given)	2.7	-0.4	10662	-5.0	2.0
Cc1cccc(C)c1OCc1nnc(SCC(=O)NCCc2ccccc2)o1	-3.1	?	23122*	-5.9	-2.0
CCOC(=O)c1ccc(S(=O)(=O)N2CCN(S(=O)(=O)CC)CC2)cc1	-4.4	-1.1	5312	-38.8	0.2
COc1ccc2oc(=O)c(-c3csc(Nc4cccc(O)c4)n3)cc2c1	132.5*	9.6	2048	3.0	3.0
CC(=O)c1ccc(OC(=O)c2cccs2)cc1	-3.3	-3.0	24802*	-6.6	-1.4
CCCn1c(SCC(=O)Nc2nc3ccccc3s2)nc2c1c(=O)n(C)c(=O)n2C	66.5*	0.0	3717	8.9	-0.2
CC1(C(=O)NCc2cccs2)CCN1C(=O)Cc1cccc2ccccc12 (stereo not given)	·	-0.5	3897	-3.3	-6.4
COc1ccc(-c2cc(C(=O)N3CCCc4ccccc43)no2)cc1	-7.2	?	22780*	1.5	-1.1
COc1ccc(/C=C2\CCCC(C(=O)C(F)(F)F)=C2O)cc1	474.6*	-1.1	3731	-9.6	-1.8
O=C(COC(=O)Cc1ccsc1)Nc1cccc(F)c1	3.3	-3.6	6434	-3.1	-6.3
CN(C)c1cccc(C(=O)NNC(=O)CSc2ccccc2)c1	0.6	-1.4	4539	-4.5	1.5
Cc1cc2oc(C(=O)N(Cc3ccco3)C3CCS(=O)(=O)C3)cc(=O)c2cc1Cl (stereo not given)	7.7	0.5	23579*	3.2	2.9
Cc1ccc(C2(CC(=O)O)CCOC(C)(C)C2)cc1 (stereo not given)	3.1	?	19797*	1.7	0.7
O=c1c2ccccc2nc(N2CCCC2)n1-c1ccc(Cl)cc1	3.6	0.7	22940*	-0.6	1.6
CCOC(=O)c1ccc(S(=O)(=O)N2CCN(CC3CC=CCC3)CC2)cc1 (stereo not given)	-0.9	?	17091*	7.1	-8.3
O=C(Oc1cccnc1)c1cc(S(=O)(=O)N2CCOCC2)ccc1Cl	0.0	1.2	9891	3.7	-1.9
O=C(COC(=O)c1ccc(F)cc1F)c1ccc[nH]1	-0.8	3.3	4682	0.0	0.9
Cc1ccc(Cl)cc1N1CCN(C(=O)CSc2nnc3n2C(C)(C)Cc2ccccc2-3)CC1	-9.1	-1.5	9334	-6.8	-6.1
O=C(Nc1ccc(N2CCOCC2)c(Cl)c1)c1c(F)c(F)c(F)c(F)c1F	-4.5	1.0	4464	-30.7	-5.1
Cc1cc2n(n1)SC(Nc1cc(Cl)ccc1Cl)N2 (stereo not given)	-13.8	0.5	20196*	0.9	-6.1
Cn1cc(C=C(C#N)C#N)c2ccccc21	154.2*	-0.2	4237	-2.6	2.8
COc1cccc(C(C)=C2SC(=S)NC2=O)c1	-11.1	-0.1	3975	9.2	0.8
SMILES	MazF activator	BoNT A protease	Bead autofluor	BoNT-F LC inh	Anthrax LF inh2
OC(COCc1ccccc1)CN1CCN(c2ccccc2F)CC1 (stereo not given)	0.4	0.8	22811*	-0.8	-1.5
COC(=O)CC1=C(C(=O)OC)C2(C(=O)Nc3c(C)cccc32)C(C#N)=C(N)O1 (stereo not given)	-3.6	?	20727*	1.5	-15.9
O=C(Cc1ccccc1)N/N=C/c1ccc(-c2ccc([N+](=O)[O-])cc2)o1	347.7*	2.6	2078	-1.2	1.1
CCOC(=O)C1=C(Cn2cnc3ccccc32)NC(=O)NC1c1ccc(OC)cc1 (stereo not given)	-7.6	-1.2	16933*	-1.4	2.2
Cc1cc(C)nc(NC(=O)c2ccc(Br)cc2)n1	5.9	-8.2	4483	?	2.2
CCC(C)(C(=O)NC1CCCCC1)N(CC1CCCO1)C(=O)c1ccccn1 (stereo not given)	2.9	-4.4	25517*	-8.5	1.5
Cc1cccc(NC(=O)CN2CCN(C(=O)CN3C(=O)NC4(CCCCC4C)C3=O)CC2)c1C (stereo not given)	6.6	-0.8	3902	2.3	1.6
CC1(Oc2ccc3ccccc3c2)CCN(Cc2ccc(OC(F)(F)F)cc2)C1 (stereo not given)	·	-0.2	2807	-2.1	-2.1
O=C(CNC(=O)c1ccc(S(=O)(=O)N2CCCC2)cc1)N/N=C/c1ccc(Cl)cc1Cl	74.3*	-0.5	7634	0.1	-2.4
CCCSc1nc(N)c(C#N)c(-c2ccc(C)cc2)c1C#N	0.1	-0.8	5150	-22.2	-1.1
CS(=O)(=O)N(CC(=O)N1CCCC1)c1ccc2c(c1)OCCO2	2.4	5.0	21840*	4.4	0.6
CN(C)c1ccc(CNn2cnnc2SCc2ccccc2F)cc1	5.6	10.4	19034*	13.4	-3.2
CC(=O)c1cnc2nc(SCc3ccccc3C)nn2c1C	0.0	-3.9	4121	8.5	-17.7
C=CCNC(=S)NNC(=O)c1cccc2ccccc12	5.6	-1.3	21284*	-1.4	-3.0
COc1ccc(C(C)=O)cc1CN1C(=O)C(C)N(c2ccc(C)cc2)C1=O (stereo not given)	-6.0	?	18676*	4.8	-6.6
C=CCN=C(NC#N)SCCc1ccccc1	-5.2	-2.6	20089*	-4.7	-6.6
CN1CCN(S(=O)(=O)c2ccc3ccccc3c2)CC1	3.5	-0.3	6375	-2.4	-6.8
O=C(NC1CCN(Cc2nnnn2CCc2ccccc2)CC1)c1ccccc1F	2.3	2.6	22189*	5.0	-2.4
Cc1cc(/C=C2/SC(=S)N(c3cccc(Cl)c3)C2=O)c(C)n1-c1cccnc1	-61.5	59.5*	8722	73.6*	51.3*
CCc1ccccc1NC(=O)CSc1nnc([C@@H](N)Cc2ccccc2)o1	4.9	0.0	10175	-11.8	1.3
Cc1ccc(OCC(O)CN2CCN(CC(O)COc3ccc(C)cc3)CC2)cc1 (stereo not given)	-4.7	-2.8	17745*	-5.3	-0.3
Cc1cccc(C)c1NC(=S)NC(=O)CCc1ccccc1	-0.7	0.2	5612	2.2	-1.5
Cn1nc(C(=O)OCC(=O)Nc2ccc(F)cc2Cl)c2ccccc2c1=O	-26.3	0.5	3688	4.7	-4.1
O=C(Nc1sccc1C(=O)NCc1ccco1)c1cccnc1	-38.3	?	16659*	-0.6	2.7
O=C(COc1cccc(C(F)(F)F)c1)Nc1ccc(S(=O)(=O)N2CCCC2)cc1	-0.5	-4.6	25851*	-10.5	-3.5
COCCNC(=O)C1CCCN(C(=O)C2(c3ccc(Cl)cc3)CCCC2)CC1 (stereo not given)	·	0.3	2881	-2.1	-3.0
O=C(Nc1ccc2c(c1)OCCO2)c1cnc2n(c1=O)CCS2	2.0	-0.3	5621	-1.3	-2.1
CCOC(=O)N1CCN(C(=O)c2ccc(N(Cc3ccc(C)cc3)S(C)(=O)=O)cc2)CC1	-8.7	-2.2	23851*	-2.0	-3.0

Screening results as filed in PubChem.
